# In the supplement of paper PMC12282887:
# ± gives the standard deviation of the averaged measurements.
# Key:
# Assay in all cases: promoter activity interaction Z-score (Lux/OD deviation from empty-vector control); higher = stronger promoter induction by the compound
# [1] = test system: E. coli BW25113 acrABp lux reporter
# In short: (§1)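 E. coli BW25113, as wild type or one of three single-gene deletion strains, carried low-copy luxCDABE promoter reporters and grew in 40 µl LB Lennox in 384-well plates at 37°C, with OD600 and luminescence read every 30 min for 12 h. Each compound was run at four 1:2 dilutions in biological duplicates, integration spanned 0–8 h for wild type and 1–9 h for deletion strains, and wells under 10% of the median growth value were dropped. The score is the Z-transformed residual of growth-normalised luminescence fitted against a control.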
# [2] = test system: E. coli BW25113 marRABp lux reporter
# In short: as §1
# [3] = test system: E. coli BW25113 micFp lux reporter
# In short: as §1
# [4] = test system: E. coli BW25113 ompFp lux reporter
# In short: as §1
# [5] = test system: E. coli BW25113 robp lux reporter
# In short: as §1
# [6] = test system: E. coli BW25113 soxSp lux reporter
# In short: as §1
# [7] = test system: E. coli BW25113 tolCp lux reporter
# In short: as §1
# [8] = 12.9 µg/ml, genetic background: wild type
# [9] = 12.9 µg/ml, genetic background: ΔmarA
# [10] = 12.9 µg/ml, genetic background: Δrob
# [11] = 12.9 µg/ml, genetic background: ΔsoxS
# [12] = 25.8 µg/ml, genetic background: wild type
# [13] = 25.8 µg/ml, genetic background: ΔmarA
# [14] = 25.8 µg/ml, genetic background: Δrob
# [15] = 25.8 µg/ml, genetic background: ΔsoxS
# [16] = 51.6 µg/ml, genetic background: wild type
# [17] = 51.6 µg/ml, genetic background: ΔmarA
# [18] = 51.6 µg/ml, genetic background: Δrob
# [19] = 51.6 µg/ml, genetic background: ΔsoxS
# [20] = 103.1 µg/ml, genetic background: wild type
# [21] = 103.1 µg/ml, genetic background: ΔmarA
# [22] = 103.1 µg/ml, genetic background: Δrob
# [23] = 103.1 µg/ml, genetic background: ΔsoxS
compound,measurement,setting,value
CC(C)Cc1ccc(C(C)C(=O)O)cc1 (configuration not stated) [Ibuprofen],promoter activity interaction Z-score,[1]; [8],0.434 ± 0.3
same,promoter activity interaction Z-score,[1]; [9],-0.569 ± 0.69
same,promoter activity interaction Z-score,[1]; [10],0.0303 ± 0.11
same,promoter activity interaction Z-score,[1]; [11],0.455 ± 0.63
same,promoter activity interaction Z-score,[1]; [12],0.485 ± 0.088
same,promoter activity interaction Z-score,[1]; [13],0.667 ± 0.1
same,promoter activity interaction Z-score,[1]; [14],-0.156 ± 0.0041
same,promoter activity interaction Z-score,[1]; [15],-0.0442 ± 0.022
same,promoter activity interaction Z-score,[1]; [16],0.366 ± 0.24
same,promoter activity interaction Z-score,[1]; [17],-0.62 ± 0.53
same,promoter activity interaction Z-score,[1]; [18],0.236 ± 0.13
same,promoter activity interaction Z-score,[1]; [19],0.0533 ± 0.45
same,promoter activity interaction Z-score,[1]; [20],0.11 ± 0.073
same,promoter activity interaction Z-score,[1]; [21],2.18 ± 0.32
same,promoter activity interaction Z-score,[1]; [22],-0.393 ± 0.093
same,promoter activity interaction Z-score,[1]; [23],-0.205 ± 0.13
same,promoter activity interaction Z-score,[2]; [8],0.196 ± 0.28
same,promoter activity interaction Z-score,[2]; [9],0.232 ± 0.58
same,promoter activity interaction Z-score,[2]; [10],0.124 ± 0.06
same,promoter activity interaction Z-score,[2]; [11],0.193 ± 0.14
same,promoter activity interaction Z-score,[2]; [12],0.212 ± 0.12
same,promoter activity interaction Z-score,[2]; [13],0.172 ± 0.49
same,promoter activity interaction Z-score,[2]; [14],0.0582 ± 0.32
same,promoter activity interaction Z-score,[2]; [15],0.0302 ± 0.03
same,promoter activity interaction Z-score,[2]; [16],0.119 ± 0.036
same,promoter activity interaction Z-score,[2]; [17],-0.396 ± 0.089
same,promoter activity interaction Z-score,[2]; [18],0.159 ± 0.17
same,promoter activity interaction Z-score,[2]; [19],-0.0798 ± 0.073
same,promoter activity interaction Z-score,[2]; [20],-0.239 ± 0.093
same,promoter activity interaction Z-score,[2]; [21],0.541 ± 0.8
same,promoter activity interaction Z-score,[2]; [22],0.0177 ± 0.01
same,promoter activity interaction Z-score,[2]; [23],-0.0508 ± 0.43
same,promoter activity interaction Z-score,[3]; [8],0.145 ± 0.18
same,promoter activity interaction Z-score,[3]; [9],-0.00146 ± 0.055
same,promoter activity interaction Z-score,[3]; [10],-0.209 ± 0.0032
same,promoter activity interaction Z-score,[3]; [11],0.214 ± 0.16
same,promoter activity interaction Z-score,[3]; [12],0.384 ± 0.26
same,promoter activity interaction Z-score,[3]; [13],0.0835 ± 0.1
same,promoter activity interaction Z-score,[3]; [14],-0.0551 ± 0.11
same,promoter activity interaction Z-score,[3]; [15],0.0794 ± 0.022
same,promoter activity interaction Z-score,[3]; [16],-0.0155 ± 0.081
same,promoter activity interaction Z-score,[3]; [17],0.0304 ± 0.18
same,promoter activity interaction Z-score,[3]; [18],-0.00979 ± 0.056
same,promoter activity interaction Z-score,[3]; [19],0.259 ± 0.28
same,promoter activity interaction Z-score,[3]; [20],0.239 ± 0.31
same,promoter activity interaction Z-score,[3]; [21],-0.0514 ± 0.092
same,promoter activity interaction Z-score,[3]; [22],-0.0741 ± 0.16
same,promoter activity interaction Z-score,[3]; [23],0.193 ± 0.12
same,promoter activity interaction Z-score,[4]; [8],0.335 ± 0.31
same,promoter activity interaction Z-score,[4]; [9],0.335 ± 0.075
same,promoter activity interaction Z-score,[4]; [10],-0.132 ± 0.56
same,promoter activity interaction Z-score,[4]; [11],0.513 ± 0.44
same,promoter activity interaction Z-score,[4]; [12],0.726 ± 0.49
same,promoter activity interaction Z-score,[4]; [13],1.13 ± 1.1
same,promoter activity interaction Z-score,[4]; [14],0.704 ± 0.75
same,promoter activity interaction Z-score,[4]; [15],-0.184 ± 0.45
same,promoter activity interaction Z-score,[4]; [16],0.353 ± 0.34
same,promoter activity interaction Z-score,[4]; [17],0.469 ± 0.28
same,promoter activity interaction Z-score,[4]; [18],0.418 ± 0.24
same,promoter activity interaction Z-score,[4]; [19],0.0995 ± 0.085
same,promoter activity interaction Z-score,[4]; [20],0.349 ± 0.46
same,promoter activity interaction Z-score,[4]; [21],1.78 ± 0.81
same,promoter activity interaction Z-score,[4]; [22],0.954 ± 1.3
same,promoter activity interaction Z-score,[4]; [23],-0.0643 ± 0.52
same,promoter activity interaction Z-score,[5]; [8],0.839 ± 0.9
same,promoter activity interaction Z-score,[5]; [9],0.214 ± 0.091
same,promoter activity interaction Z-score,[5]; [10],0.6 ± 0.66
same,promoter activity interaction Z-score,[5]; [11],0.59 ± 0.11
same,promoter activity interaction Z-score,[5]; [12],1.19 ± 0.31
same,promoter activity interaction Z-score,[5]; [13],2.36 ± 0.11
same,promoter activity interaction Z-score,[5]; [14],0.557 ± 0.45
same,promoter activity interaction Z-score,[5]; [15],-0.577 ± 0.45
same,promoter activity interaction Z-score,[5]; [16],0.25 ± 0.22
same,promoter activity interaction Z-score,[5]; [17],-0.675 ± 0.18
same,promoter activity interaction Z-score,[5]; [18],0.24 ± 0.11
same,promoter activity interaction Z-score,[5]; [19],-0.0538 ± 0.089
same,promoter activity interaction Z-score,[5]; [20],0.337 ± 0.38
same,promoter activity interaction Z-score,[5]; [21],0.9946 ± 0.0074
same,promoter activity interaction Z-score,[5]; [22],0.346 ± 0.75
same,promoter activity interaction Z-score,[5]; [23],0.183 ± 1.1
same,promoter activity interaction Z-score,[6]; [8],0.233 ± 0.39
same,promoter activity interaction Z-score,[6]; [9],-0.0514 ± 0.082
same,promoter activity interaction Z-score,[6]; [10],-0.201 ± 0.088
same,promoter activity interaction Z-score,[6]; [11],0.159 ± 0.065
same,promoter activity interaction Z-score,[6]; [12],0.503 ± 0.48
same,promoter activity interaction Z-score,[6]; [13],0.0892 ± 0.08
same,promoter activity interaction Z-score,[6]; [14],-0.0188 ± 0.046
same,promoter activity interaction Z-score,[6]; [15],-0.109 ± 0.058
same,promoter activity interaction Z-score,[6]; [16],0.0184 ± 0.19
same,promoter activity interaction Z-score,[6]; [17],-0.0994 ± 0.11
same,promoter activity interaction Z-score,[6]; [18],0.111 ± 0.19
same,promoter activity interaction Z-score,[6]; [19],-0.0346 ± 0.014
same,promoter activity interaction Z-score,[6]; [20],-0.0139 ± 0.16
same,promoter activity interaction Z-score,[6]; [21],-0.0609 ± 0.081
same,promoter activity interaction Z-score,[6]; [22],-0.164 ± 0.23
same,promoter activity interaction Z-score,[6]; [23],-0.245 ± 0.15
same,promoter activity interaction Z-score,[7]; [8],-0.813 ± 0.87
same,promoter activity interaction Z-score,[7]; [9],0.0288 ± 1.6
same,promoter activity interaction Z-score,[7]; [10],-0.78 ± 0.64
same,promoter activity interaction Z-score,[7]; [11],-0.147 ± 0.44
same,promoter activity interaction Z-score,[7]; [12],0.563 ± 0.048
same,promoter activity interaction Z-score,[7]; [13],0.78 ± 1.2
same,promoter activity interaction Z-score,[7]; [14],-0.284 ± 1.6
same,promoter activity interaction Z-score,[7]; [15],-0.361 ± 0.24
same,promoter activity interaction Z-score,[7]; [16],-0.451 ± 0.093
same,promoter activity interaction Z-score,[7]; [17],-0.139 ± 0.2
same,promoter activity interaction Z-score,[7]; [18],0.442 ± 1.5
same,promoter activity interaction Z-score,[7]; [19],-0.22 ± 0.31
same,promoter activity interaction Z-score,[7]; [20],0.199 ± 1.1
same,promoter activity interaction Z-score,[7]; [21],0.757 ± 1.8
same,promoter activity interaction Z-score,[7]; [22],-0.377 ± 0.11
same,promoter activity interaction Z-score,[7]; [23],-0.341 ± 0.63
